# Test results published in PubChem BioAssay AID1159580 (chemical genetic matrix, 2015).
# Hit rate of the full screen: of about 5,500 compounds, about 2,000 (36%) were called active. Roughly 18% stayed inconclusive and do not appear here. Some of the results follow. Values without a mark were called inactive. Cut-off read from the data, not from the text of the source: active = normalized growth mostly below about 0.91 (no sharp cut-off); inconclusive = no clear call, values can overlap the other calls; inactive = mostly above about 0.92.
# Assay: chemical genetic growth profiling, strain panel (AID 1159580);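 note: tested at 20 µM; growth read once vehicle control cultures reached saturation at 30 °C; 1 = growth at the plate median or of vehicle wells; lower values mean less growth of the strain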
# Details: growth OD
# [1] = S. cerevisiae deletion strains, locus YAL013W, strain DEP1, active compounds read low
# [2] = S. cerevisiae deletion strains, locus YBR229C, strain ROT2, active compounds read low
# [3] = S. cerevisiae deletion strains, locus YDL101C, strain DUN1, active compounds read low
# [4] = S. cerevisiae deletion strains, locus YDR150W, strain NUM1, active compounds read low
# [5] = S. cerevisiae deletion strains, locus YEL061C, strain CIN8, active compounds read low
# [6] = S. cerevisiae deletion strains, locus YGR078C, strain PAC10, active compounds read low
# [7] = S. cerevisiae deletion strains, locus YHR030C, strain SLT2, active compounds read low
# [8] = S. cerevisiae deletion strains, locus YHR087W, strain rtc3, active compounds read low
# [9] = S. cerevisiae deletion strains, locus YJL187C, strain SWE1, active compounds read low
# [10] = S. cerevisiae deletion strains, locus YJR043C, strain POL32, active compounds read low
# [11] = S. cerevisiae deletion strains, locus YJR075W, strain HOC1, active compounds read low
# [12] = S. cerevisiae deletion strains, locus YKL190W, strain CNB1, active compounds read low
# [13] = S. cerevisiae deletion strains, locus YLR039C, strain RIC1, active compounds read low
# [14] = S. cerevisiae deletion strains, locus YLR058C, strain SHM2 (second series), active compounds read low
# [15] = S. cerevisiae deletion strains, locus YLR085C, strain ARP6, active compounds read low
# [16] = S. cerevisiae deletion strains, locus YLR262C, strain YPT6, active compounds read low
# [17] = S. cerevisiae deletion strains, locus YML094W, strain GIM5, active compounds read low
# [18] = S. cerevisiae deletion strains, locus YMR219W, strain ESC1, active compounds read low
# [19] = S. cerevisiae deletion strains, locus YMR263W, strain SAP30, active compounds read low
# [20] = S. cerevisiae deletion strains, locus YMR307W, strain GAS1, active compounds read low
# [21] = S. cerevisiae deletion strains, locus YNL153C, strain GIM3, active compounds read low
# [22] = S. cerevisiae deletion strains, locus YNL298W, strain CLA4 (second series), active compounds read low
# [23] = S. cerevisiae deletion strains, locus YNL322C, strain KRE1, active compounds read low
# [24] = S. cerevisiae deletion strains, locus YNR030W, strain Alg12, active compounds read low
# [25] = S. cerevisiae deletion strains, locus YPL055C, strain LGE1, active compounds read low
# [26] = S. cerevisiae deletion strains, locus YPL241C, strain CIN2, active compounds read low
# [27] = S. cerevisiae deletion strains, locus YPR135W, strain CTF4, active compounds read low
# [28] = S. cerevisiae strains, strain wild type, active compounds read low
# [29] = S. cerevisiae deletion strains, locus YAL040C, strain CLN3, active compounds read low
# [30] = S. cerevisiae deletion strains, locus YDR363W, strain ESC2, active compounds read low
# [31] = S. cerevisiae deletion strains, locus YER002W, strain NOP16, active compounds read low
# [32] = S. cerevisiae deletion strains, locus YNL175C, strain NOP13, active compounds read low
# [33] = S. cerevisiae deletion strains, locus YNL197C, strain WHI3, active compounds read low
# [34] = S. cerevisiae deletion strains, locus YNL224C, strain SQS1, active compounds read low
# [35] = S. cerevisiae deletion strains, locus YOR083W, strain WHI5 (second series), active compounds read low
# [36] = S. cerevisiae deletion strains, locus YNL128W, strain TEP1, active compounds read low
# [37] = S. cerevisiae deletion strains, locus YOL006C, strain TOP1, active compounds read low
compound,measurement,setting,value
CN(C(=O)Nc1ccccc1)n1cnc2ccccc2c1=O,normalized growth,[1],0.999
same,normalized growth,[2],1.03
same,normalized growth,[3],1
same,normalized growth,"S. cerevisiae deletion strains, locus YDL134C, strain PPH21, active compounds read low",1.03
same,normalized growth,[4],0.917
same,normalized growth,[5],1.02
same,normalized growth,[6],1.01
same,normalized growth,[7],1.01
same,normalized growth,[8],0.994
same,normalized growth,[9],1.01
same,normalized growth,[10],0.998
same,normalized growth,[11],1.04
same,normalized growth,[12],1.01
same,normalized growth,[13],1
same,normalized growth,[14],1.02
same,normalized growth,[15],1.04
same,normalized growth,[16],1.01
same,normalized growth,[17],1.03
same,normalized growth,[18],1.01
same,normalized growth,[19],0.994
same,normalized growth,[20],0.98
same,normalized growth,[21],1.01
same,normalized growth,[22],1
same,normalized growth,[23],1.01
same,normalized growth,[24],1.01
same,normalized growth,[25],1.05
same,normalized growth,[26],1.02
same,normalized growth,[27],1
same,normalized growth,[28],1.01
CCCCCCC(C)(C)c1ccc([C@@H]2C[C@H](O)CC[C@H]2CCCO)c(O)c1,normalized growth,[1],1.01
same,normalized growth,[29],0.993
same,normalized growth,[4],0.986
same,normalized growth,[30],1.02
same,normalized growth,[31],0.977
same,normalized growth,[20],1.01
same,normalized growth,[21],0.716 (active)
same,normalized growth,[32],0.915
same,normalized growth,[33],0.944
same,normalized growth,[34],0.922
same,normalized growth,[23],1.01
same,normalized growth,[35],0.897
same,normalized growth,[25],0.998
CCCCCN(CCCCC)C(=O)C(CCC(=O)O)NC(=O)c1ccc(Cl)c(Cl)c1 (configuration not stated),normalized growth,[1],1.01
same,normalized growth,[29],1
same,normalized growth,"S. cerevisiae deletion strains, locus YCL061C, strain MRC1 (second series), active compounds read low",1
same,normalized growth,[4],0.993
same,normalized growth,[30],1.03
same,normalized growth,[31],0.991
same,normalized growth,[7],0.993
same,normalized growth,"S. cerevisiae deletion strains, locus YHR079C, strain IRE1, active compounds read low",0.986
same,normalized growth,"S. cerevisiae deletion strains, locus YJL095W, strain BCK1, active compounds read low",1.01
same,normalized growth,"S. cerevisiae deletion strains, locus YJR066W, strain TOR1, active compounds read low",0.97
same,normalized growth,[11],1.02
same,normalized growth,"S. cerevisiae deletion strains, locus YLR113W, strain HOG1, active compounds read low",0.952
same,normalized growth,[20],0.992
same,normalized growth,[36],0.963
same,normalized growth,[32],0.995
same,normalized growth,"S. cerevisiae deletion strains, locus YNL183C, strain NPR1, active compounds read low",0.949
same,normalized growth,[33],0.986
same,normalized growth,[34],0.985
same,normalized growth,[35],0.95
same,normalized growth,"S. cerevisiae deletion strains, locus YOR231W, strain MKK1, active compounds read low",0.983
same,normalized growth,[25],0.983
same,normalized growth,"S. cerevisiae deletion strains, locus YPL256C, strain CLN2, active compounds read low",0.987
COC(=O)c1cc([N+](=O)[O-])ccc1N1CCOCC1,normalized growth,[1],1.01
same,normalized growth,[2],1
same,normalized growth,[3],1.01
same,normalized growth,[4],0.98
same,normalized growth,[5],1.01
same,normalized growth,[6],1.01
same,normalized growth,[7],1.09
same,normalized growth,[8],1.02
same,normalized growth,[9],1
same,normalized growth,[10],0.991
same,normalized growth,[11],0.988
same,normalized growth,[12],1.01
same,normalized growth,[13],1.02
same,normalized growth,[14],1
same,normalized growth,[15],1.06
same,normalized growth,[16],1.01
same,normalized growth,[17],1.03
same,normalized growth,[18],1
same,normalized growth,[19],1
same,normalized growth,[20],1.06
same,normalized growth,[21],0.995
same,normalized growth,[22],1.05
same,normalized growth,[23],0.993
same,normalized growth,[24],1.03
same,normalized growth,[37],1.06
same,normalized growth,[25],1.02
same,normalized growth,[26],1.06
same,normalized growth,[27],1.04
same,normalized growth,[28],1.01
COc1cc([N+](=O)[O-])ccc1N1CCCC1,normalized growth,[1],0.898 (active)
same,normalized growth,[2],0.941
same,normalized growth,[3],0.882 (active)
same,normalized growth,[4],0.898
same,normalized growth,[5],0.912
same,normalized growth,[6],0.882 (active)
same,normalized growth,[7],0.302 (active)
same,normalized growth,[8],0.979
same,normalized growth,[9],0.902 (active)
same,normalized growth,[10],0.951
same,normalized growth,[11],0.933
same,normalized growth,[13],0.554 (active)
same,normalized growth,[14],0.929 (active)
same,normalized growth,[15],0.605 (active)
same,normalized growth,[16],0.661 (active)
same,normalized growth,[17],0.865 (active)
same,normalized growth,[18],0.934 (active)
same,normalized growth,[19],0.928
same,normalized growth,[20],0.445 (active)
same,normalized growth,[36],0.931
same,normalized growth,[21],0.913 (active)
same,normalized growth,[22],0.775 (active)
same,normalized growth,[23],0.916 (active)
same,normalized growth,[24],0.862 (active)
same,normalized growth,[37],0.522 (active)
same,normalized growth,[25],0.946
same,normalized growth,[26],0.858 (active)
same,normalized growth,[27],0.512 (active)
same,normalized growth,[28],0.867 (active)
